Source: PubChem BioAssay
BoNT A protease: BoNT A light chain protease inhibition; actives 0.17% (n = 360,000); AID 588499; inhibition, % at 10 µM; multiplex microsphere protease substrate cleavage, flow cytometry; note: plate controls were buffer without enzyme for full effect and enzyme alone for no effect
BoNT F protease: blocks Botulinum neurotoxin F light chain protease; Multiplex microsphere protease cleavage assay, flow cytometry; inhibition, % at 10 µM; actives 0.22% (n = 360,000); AID 588497; in the data active = inhibition above about 35%, passing the limit was not always enough; inconclusive = no clear call, values can overlap the other calls; note: plate controls were buffer without enzyme for full effect and enzyme alone for no effect
Bead autofluor: flagged as autofluorescent in microsphere protease counterscreen. compound autofluorescence counterscreen, microsphere flow cytometry; hits give high values. fluorescence intensity (concentration not given with the values). actives 3.1% (n = 360,000); in the data active = fluorescence intensity above about 16000; inconclusive = no clear call, values can overlap the other calls
BH1578 lux ind: inducers of Vibrio cholerae quorum light production without autoinducers; V. cholerae BH1578 lux reporter, luminescence, 6 h; activation, % at 18.7 µM; actives 0.16% (n = 350,000); in the data active = activation mostly above about 9.7%, no sharp cut-off; inconclusive = no clear call, values can overlap the other calls; inactive = mostly below about 3.7%
BJeLR lethal: kills HRASV12-expressing BJeLR cells; BJeLR (HRASV12) viability, CellTiter-Glo ATP luminescence, 48 h; inhibition, % (test concentration not listed); actives 0.17% (n = 300,000); in the data active = inhibition above about 50%; inconclusive = no clear call, values can overlap the other calls
Anthrax LF prot: blocks Bacillus anthracis lethal factor protease. multiplex microsphere protease cleavage assay, LF. inhibition, % at 10 µM. actives 0.12% (n = 360,000). AID 588501; note: plate controls were buffer without enzyme for full effect and enzyme alone for no effect
Target sequence (P15917 whole entry, looked up): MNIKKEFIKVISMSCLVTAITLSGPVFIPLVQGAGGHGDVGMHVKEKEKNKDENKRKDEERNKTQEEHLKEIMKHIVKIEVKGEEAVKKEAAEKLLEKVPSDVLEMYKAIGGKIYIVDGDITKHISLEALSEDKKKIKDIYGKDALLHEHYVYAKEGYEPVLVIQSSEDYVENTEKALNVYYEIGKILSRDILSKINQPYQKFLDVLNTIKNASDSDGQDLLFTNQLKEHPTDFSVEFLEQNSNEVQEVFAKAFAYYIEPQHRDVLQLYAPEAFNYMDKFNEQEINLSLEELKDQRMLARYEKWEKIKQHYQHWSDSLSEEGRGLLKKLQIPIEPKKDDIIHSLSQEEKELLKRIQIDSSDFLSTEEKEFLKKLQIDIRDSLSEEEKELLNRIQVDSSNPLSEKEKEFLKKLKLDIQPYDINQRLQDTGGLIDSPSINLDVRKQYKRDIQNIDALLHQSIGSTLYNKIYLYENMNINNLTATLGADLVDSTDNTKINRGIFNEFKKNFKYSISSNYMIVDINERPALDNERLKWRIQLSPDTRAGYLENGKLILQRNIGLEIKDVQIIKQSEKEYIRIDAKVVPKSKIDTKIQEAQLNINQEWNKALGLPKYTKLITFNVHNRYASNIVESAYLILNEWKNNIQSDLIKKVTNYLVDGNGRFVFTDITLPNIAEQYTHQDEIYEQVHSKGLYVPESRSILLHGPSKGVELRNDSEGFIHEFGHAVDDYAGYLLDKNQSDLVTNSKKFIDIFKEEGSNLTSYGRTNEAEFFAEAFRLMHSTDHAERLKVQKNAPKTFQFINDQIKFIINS
Starred values were filed as active, the others as inactive; i = inactive; ? = inconclusive; . = not tested or not shown. Shown are actives, neighbours in structure and some others; about 3.7% of the full set was active somewhere. Cut-off read from the data, not from the text of the source, unless noted: active = inhibition above about 30%; inconclusive = no clear call, values can overlap the other calls; inactive = below that.

SMILES | BoNT A protease | BoNT F protease | Bead autofluor | BH1578 lux ind | BJeLR lethal | Anthrax LF prot
CC1(C)Cc2cccc(OCC(=O)Nc3ccccc3N3CCOCC3)c2O1 | 0 | 2 | 16540* | 0 | 2 | -2
Nc1c(N(CCC2=CCCCC2)C(=O)CCCOc2ccccc2)c(=O)[nH]c(=O)n1Cc1ccccc1 | -1 | -4 | ? | -2 | -3 | -5
CC(C)(C)NC1=CC(=O)OC12CCCCC2 | 1 | 0 | 23197* | -6 | 10 | -2
COCCNC(=O)C1(C)CCCN(C(=O)c2cc(F)ccc2C)C1 (stereo not drawn) | 0 | -8 | 3529 | i | . | -4
COc1ccc(-c2csc(C(C)(O)c3cccc(F)c3)n2)cn1 (stereo not drawn) | 0 | 4 | 3801 | 0 | . | 6
Cc1cc(C(=O)OCC(=O)NC2(C#N)CCCCC2)c(C)o1 | 0 | 1 | 3413 | i | . | 0
O=C(NCc1ccccc1)C1c2ccccc2OCC(=O)N1Cc1ccco1 (stereo not drawn) | -1 | -5 | 5399 | . | . | -6
CCNS(=O)(=O)c1ccc(Br)c(OC)c1 | -1 | 0 | 20265* | 0 | -1 | -2
Cc1cc(=O)n2ccccc2c1C#N | ? | 4 | 22057* | i | 11 | 1
CN(Cc1ccccc1)C(=O)c1ccc(NC(=O)Cc2ccc(NC(=O)C3CCN(C(=O)c4ccccc4)CC3)cc2)cc1 | 0 | -4 | 3426 | i | . | -8
Cn1nc(C(F)(F)F)c(/C=N/OC(=O)c2ccc(Cl)cc2)c1Cl | 0 | -10 | 5777 | i | -4 | -12
COCC(C)NS(=O)(=O)c1ccccc1 (stereo not drawn) | 0 | 1 | 4637 | -1 | -4 | -4
CCOc1ccc(-c2c(=O)n(OCc3ccccn3)c3ccccc3[n+]2[O-])cc1 | 1 | 1 | 22653* | i | -8 | 0
C[C@@H]1CN([C@@H](C)CO)C(=O)CCCn2cc(nn2)CO[C@H]1CN(C)C(=O)Oc1ccccc1 | 0 | -5 | 2989 | 0 | . | -4
COc1ccc(S(=O)(=O)NCc2ccccn2)cc1OC | -2 | ? | 4017 | i | 2 | 2
O=C(NCC(=O)N1CCN(Cc2c(F)cccc2Cl)CC1)c1cccs1 | 0 | -6 | 3990 | 6 | . | -4
CC(C)(C)NC(=O)CSc1n[nH]c(=O)n1-c1ccccc1 | -2 | -2 | 20863* | 1 | 1 | -3
CC1(C(=O)NS(=O)(=O)Cc2cccc(Cl)c2)CCN1C(=O)CCc1cccs1 (stereo not drawn) | 0 | 4 | 4068 | i | . | -5
CCn1c(COc2cccc(OC)c2)nnc1SCC(=O)Nc1cc(OC)ccc1OC | -2 | -4 | 23149* | i | -4 | -10
CC(C)OC(=O)CSc1nnc(-c2ccc(C(C)(C)C)cc2)n1N | 2 | -23 | ? | 0 | -10 | -1
CCNC(=O)C1(C)CCN1C(=O)CCc1cccc(Cl)c1 (stereo not drawn) | 0 | 0 | 4108 | i | . | -5
COc1cccc(OC)c1C(=O)Nc1nc(N)n(-c2ccccc2)n1 | -4 | -6 | 17413* | i | -1 | -4
COc1ccc(-c2nc3ccccc3c(=O)n2-c2cccnc2)cc1 | ? | -2 | 22591* | 2 | -5 | 0
Cc1ccc(F)c(S(=O)(=O)NC(=O)C2(C)CCN2C(=O)CCC2CCCC2)c1 (stereo not drawn) | 0 | 1 | 3345 | i | . | -1
CCC(=O)NC(=S)NNC(=O)c1ccc([N+](=O)[O-])cc1 | 0 | 0 | 20381* | i | 17 | -4
SMILES | BoNT A protease | BoNT F protease | Bead autofluor | BH1578 lux ind | BJeLR lethal | Anthrax LF prot
CCC(C)(C)n1nnnc1C(c1cc2cc(OC)c(OC)cc2[nH]c1=O)N1CCc2ccccc21 (stereo not drawn) | -4 | -6 | 24005* | i | -10 | 2
CC(C)(C)C(=O)Nc1ccc(C(=O)Nc2cccnc2)cc1 | -2 | 0 | 23774* | -6 | -7 | -3
O=C(CN(CCc1ccccc1)C(=O)CN1C(=O)COc2ccccc21)NCc1ccco1 | 1 | 2 | 23028* | i | 1 | 0
Cc1c(N2C(=O)CS/C2=N\N=C\c2ccccc2O)c(=O)n(-c2ccccc2)n1C | ? | -3 | 16255* | 0 | 4 | -3
CC(=O)NC(c1ccc(F)c(F)c1)c1nc(-c2cccc(C(=O)O)c2)cs1 (stereo not drawn) | 0 | 1 | 3916 | 0 | . | -2
Cn1c(=O)c(=O)n(C)c2cc(S(=O)(=O)N3CCCCCC3)ccc21 | ? | -2 | 19386* | 0 | 0 | -4
Nc1ncnc(N)c1NC(=O)c1ccc(OCc2ccccc2)cc1 | 0 | -4 | 3453 | i | . | -4
Cc1ccc2cc(C(c3nnnn3C3CCCC3)N3CCOCC3)c(=O)[nH]c2c1C (stereo not drawn) | 1 | 3 | 9655 | 0 | -4 | 14
c1ccc2c(NC3CCCC3)nnc(NC3CCCC3)c2c1 | 2 | -4 | 3938 | i | 8 | 2
NC(=O)C1CCN(c2ccc(C(F)(F)F)cc2[N+](=O)[O-])CC1 | 4 | 3 | 21870* | 0 | -3 | -5
CCN1CCN(C(c2cc3cc4c(cc3[nH]c2=O)OCO4)c2nnnn2C(C)(C)CC)CC1 (stereo not drawn) | 5 | 4 | 20945* | i | -12 | -9
COc1cc(C2=NOC(C(=O)N3CCCCCC3)C2)cc(OC)c1OC (stereo not drawn) | 4 | 8 | 15348 | 0 | -6 | -4
O=C(O)CCCN1C(=O)/C(=C/c2ccncc2)SC1=S | 0 | -8 | 4598 | i | 13 | 1
O=C(C1CC1)N1CCC(c2nc(-c3ccc(S(=O)(=O)NCC4CCCO4)cc3)no2)CC1 (stereo not drawn) | 7 | 9 | 19413* | i | 27 | -12
O=C(Nc1nnc(-c2ccccc2)s1)c1cc(S(=O)(=O)N2CCOCC2)c(Cl)cc1Cl | ? | 1 | 23535* | i | 1 | -2
O=C(O)CSCCn1cccn1 | -1 | -3 | 9386 | 0 | 0 | -2
O=C(Nc1c(F)cc(F)cc1Br)C1CCCO1 (stereo not drawn) | -5 | -8 | 25313* | 0 | -7 | -2
COc1ccccc1N1CCN(C(=O)CSc2nc(C)cc(=O)[nH]2)CC1 | -2 | -5 | 17183* | 0 | -1 | 0
COc1ccc(CN2C(=O)C(CC(=O)NCc3cccc4ccccc34)CC(C(=O)N(C(C)C)C(C)C)=C2C)cc1 (stereo not drawn) | 1 | 6 | 5560 | . | . | 1
COc1cccc(C2=CC(=O)C(C(C)(C)C)N2C(C)(C)C)c1 (stereo not drawn) | 0 | 3 | 3639 | i | . | -5
Cn1c(-c2cc3ccc(OC(=O)C(C)(C)C)cc3oc2=O)nc2ccccc21 | 0 | 1 | 16715* | i | -4 | 0
